According to PubChem BioAssay (EPA / NIEHS):
Records with an inconclusive call do not appear. Calls of active or inactive are those of the source. How the source made its calls, unless noted: active means hit-call score of the fitted dose curve at least 0.9, where 1 is the maximum; inactive means score below 0.9.

Experiments:
[1] = ATG_M_32_TRANS: Attagene TRANS-FACTORIAL HepG2 Assay for M32 Transcription Factor (Internal Marker) (AID 2282984; active means hit-call score of the fitted dose curve at least 0.9, where 1 is the maximum;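 further: transcript level of a background control reporter unit measured by RT-PCR and capillary electrophoresis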); conditions: HepG2 Attagene TRANS M32 internal marker reporter
Summary of the method: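 After 24 h dosing of transfected HepG2 cells, total RNA was reverse-transcribed, reporter sequences PCR-amplified, 6-FAM labelled by primer extension and HpaI-digested before capillary electrophoresis. Signal increase over DMSO was fitted.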

[2] = target: Nuclear receptor subfamily 4 group A member 2 (Homo sapiens) (UniProt P43354); assay: ATG_NURR1_TRANS: Attagene TRANS-FACTORIAL HepG2 Assay for human Nuclear Receptor Related Protein 1 (NURR1) (AID 2282985; active means hit-call score of the fitted dose curve at least 0.9, where 1 is the maximum); conditions: HepG2 Attagene TRANS reporter, mRNA readout
Summary of the method: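 Chimeric NR-Gal4 fusion activity measured in HepG2 after 24 h treatment. Reporter transcripts detected by RT-PCR and capillary electrophoresis fluorescence; positive-direction curve fitting against DMSO.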

[3] = target: Transcriptional activator Myb (Homo sapiens) (UniProt P10242); assay: ATG_Myb_CIS: Attagene CIS-FACTORIAL HepG2 Assay for human Myeloblastosis (Myb) Proto-Oncogene Transcription Factor (AID 2282986); conditions: HepG2 Attagene CIS-FACTORIAL Myb reporter transcription; actives raise or lower the signal
Summary of the method: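 Multiplexed cis-reporter system in HepG2: transient transfection, 24 h treatment, mRNA readout by RT-PCR and capillary electrophoresis. Both increases and decreases are scored versus DMSO negative control.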

[4] = target: Nuclear respiratory factor 1 (Homo sapiens) (UniProt Q16656); assay: ATG_NRF1_CIS: Attagene CIS-FACTORIAL HepG2 Assay for human Nuclear Respiratory Factor 1 (NRF1) Orphan Gene (AID 2282987); conditions: HepG2 NRF1 cis-element reporter, Attagene multiplex; actives raise or lower the signal
Summary of the method: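 Endogenous factor activity was captured via cis-element-driven reporter transcripts in HepG2 cells. Following 24 h chemical treatment, transcripts were quantified by RT-PCR and capillary electrophoresis.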

[5] = ATG_NFI_CIS: Attagene CIS-FACTORIAL HepG2 Assay for human Nuclear Factor I (NFI) (AID 2282989); conditions: HepG2 cis-regulatory reporter, NFI response element transcription; actives raise or lower the signal
Summary of the method: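 HepG2 cells transiently transfected with cis-element-driven multiplexed reporter transcription units, dosed for 24 h. Reporter mRNA quantified by RT-PCR, fluorescent labelling, HpaI digestion and capillary electrophoresis; bidirectional fit versus DMSO baseline.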

[6] = ATG_NF_kB_CIS: Attagene CIS-FACTORIAL HepG2 Assay for human Nuclear Factor Kappa B (NF-kB) (AID 2282991); conditions: HepG2 Attagene cis-factorial NF-kB reporter mRNA; actives raise or lower the signal
Summary of the method: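 After 24 h compound incubation, transfected HepG2 cells yield total RNA; reporter cDNA is PCR-amplified, end-labelled with 6-FAM, HpaI-digested and analysed on a genetic analyser. Endogenous factor activity, DMSO-referenced bidirectional fit.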

[7] = ATG_NRF2_ARE_CIS: Attagene CIS-FACTORIAL HepG2 Assay for human Nuclear Factor Erythroid 2 Related Factor 2 (NFR2) response to Antioxidant Response Elements (ARE) (AID 2282992); conditions: HepG2 Attagene ARE/NRF2 reporter, transcription factor activity; actives raise or lower the signal;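 on AC50: reporter mRNA level measured by RT-PCR and capillary electrophoresis fluorescence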
Summary of the method: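 Fluorescence intensity of reporter-specific cDNA fragments, separated by capillary electrophoresis, reflects mRNA induction in transfected HepG2 cells at 24 h. Activity is fitted bidirectionally, DMSO serving as baseline.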

[8] = ATG_Oct_MLP_CIS: Attagene CIS-FACTORIAL HepG2 Assay for human Octamer-Binding Transcription Factor (Oct) (AID 2282993); conditions: HepG2 Attagene cis-factorial Oct reporter, mRNA; actives raise or lower the signal
Summary of the method: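 HepG2 cells transiently transfected with cis-promoter-driven multiplexed reporter transcription units, dosed for 24 h. Reporter mRNA quantified by RT-PCR, fluorescent labelling, HpaI digestion and capillary electrophoresis; bidirectional fits versus DMSO baseline.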

[9] = target: Cellular tumor antigen p53 (Homo sapiens) (UniProt P04637); assay: ATG_p53_CIS: Attagene CIS-FACTORIAL HepG2 Assay for human p53 Transcription Factor (AID 2282994); conditions: HepG2 p53 cis-element reporter, Attagene mRNA; actives raise or lower the signal
Summary of the method: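 Transiently transfected HepG2 (multiple cis reporter transcription units); exposure 24 h; reporter RNA via RT-PCR, 6-FAM extension, 2 h HpaI digest at 37 C, CE detection; DMSO baseline.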

[10] = BSK_3C_TissueFactor: BioMAP Diversity Plus: 3C Assay for Tissue Factor Biomarker Activity (AID 2282997); conditions: BioMAP 3C HUVEC, tissue factor biomarker readout; actives raise or lower the signal
Summary of the method: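 Tissue Factor measured by ELISA, 24 h after treatment of primary HUVEC in the BioMAP 3C setting.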

[11] = BSK_3C_uPAR: BioMAP Diversity Plus: 3C Assay for Urokinase-type plasminogen activator receptor (uPAR) Biomarker Activity (AID 2282998); conditions: BioMAP 3C HUVEC, uPAR biomarker ELISA; actives raise or lower the signal
Summary of the method: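 Human umbilical vein endothelial primary cells were exposed to test chemical for 24 h. Cell-surface uPAR was then quantified by ELISA, and responses were fitted bidirectionally against DMSO as negative control and baseline.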

[12] = BSK_4H_Eotaxin3: BioMAP Diversity Plus: 4H Assay for Eotaxin 3 Biomarker Activity (AID 2283000); conditions: primary human endothelial cells (HUVEC); actives raise or lower the signal
Summary of the method: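 Eotaxin-3 (CCL26) levels were measured by ELISA in HUVEC primary cultures 24 h post-dosing. Gain or loss of signal was fitted in both directions, with DMSO serving as baseline and negative control.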

[13] = target: human Peroxisome Proliferator-activated Receptor delta (PPARd), PPARD (gene 5467) (UniProt Q03181); assay: ATG_PPARd_TRANS: Attagene TRANS-FACTORIAL HepG2 Assay for human Peroxisome Proliferator-activated Receptor delta (PPARd) (AID 2283002; active means hit-call score of the fitted dose curve at least 0.9, where 1 is the maximum)
Summary of the method: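 Measured quantity: GAL4-UAS reporter transcript induction in HepG2 after 24 h chemical dosing, with NR-Gal4 chimeras supplied by transient transfection. Detection by RT-PCR and capillary electrophoresis; upward fit against DMSO.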

[14] = read-out: Intercellular Adhesion Molecule 1 (ICAM1), ICAM1 (gene 3383); assay: BSK_3C_ICAM1: BioMAP Diversity Plus: 3C Assay for Intercellular Adhesion Molecule 1 (ICAM1) Biomarker Activity (AID 2283003); conditions: primary human endothelial cells (HUVEC); actives raise or lower the signal
Summary of the method: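 Chemicals are dosed onto primary human umbilical vein endothelium (3C system). After 24 h, ICAM-1 is measured by ELISA, and responses are fitted bidirectionally relative to DMSO.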

[15] = target: Myc proto-oncogene protein (Homo sapiens) (UniProt P01106); assay: ATG_Myc_CIS: Attagene CIS-FACTORIAL HepG2 Assay for human Myelocytomatosis (Myc) Proto-Oncogene Transcription Factor (AID 2282990); conditions: HepG2, Attagene cis-reporter transcription factor activity; actives raise or lower the signal
Summary of the method: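 DMSO-normalised, bidirectionally fitted reporter mRNA signal. HepG2 cells transfected with cis reporter constructs, treated 24 h; transcripts detected by RT-PCR, 6-FAM primer extension and CE.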

[16] = target: human Retinoic Acid Receptor beta (RARb), RARB (gene 5915) (UniProt P10826); assay: ATG_RARb_TRANS: Attagene TRANS-FACTORIAL HepG2 Assay for human Retinoic Acid Receptor beta (AID 2283004; active means hit-call score of the fitted dose curve at least 0.9, where 1 is the maximum)
Summary of the method: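 HepG2 cells were transiently transfected with GAL4-UAS reporter units that report activity of exogenous chimeric NR-Gal4 proteins, then exposed to compound for 24 h. Reporter mRNA was quantified by RT-PCR with capillary electrophoresis fluorescence, as gain of signal over DMSO.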

[17] = BSK_3C_VCAM1: BioMAP Diversity Plus: 3C Assay for Vascular cell adhesion molecule 1 (VCAM1) Biomarker Activity (AID 2282999); conditions: BioMAP 3C HUVEC, VCAM1 ELISA, cytokine-stimulated; actives raise or lower the signal
Summary of the method: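 Vascular primary endothelium (human umbilical vein) was exposed to chemicals and assayed 24 h later. VCAM-1 levels came from ELISA, with DMSO serving as baseline for bidirectional fitting.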

[18] = target: human Peroxisome Proliferator-activated Receptor alpha (PPARa), PPARA (gene 5465) (UniProt Q07869); assay: ATG_PPARa_TRANS: Attagene TRANS-FACTORIAL HepG2 Assay for human Peroxisome Proliferator-activated Receptor alpha (PPARa) (AID 2283001; active means hit-call score of the fitted dose curve at least 0.9, where 1 is the maximum;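 on AC50: potency for gain of reporter signal over DMSO so agonist or activator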)
Summary of the method: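 Cells (HepG2) are transfected with multiple reporter transcription units, exposed to chemical for 24 h, then total RNA is reverse-transcribed and amplified. Labelled products are quantified by capillary electrophoresis; induction is referenced to DMSO.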

[19] = ATG_M_06_TRANS: Attagene TRANS-FACTORIAL HepG2 Assay for M06 Transcription Factor (Internal Marker) (AID 2282983; active means hit-call score of the fitted dose curve at least 0.9, where 1 is the maximum); conditions: HepG2 Attagene TRANS M06 internal marker reporter
Summary of the method: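 mRNA levels of a reporter transcript, quantified as FAM fluorescence on capillary electrophoresis, served as readout. HepG2 cells expressing exogenous GAL4-chimera reporter constructs were exposed for 24 h. Gain of signal over DMSO was evaluated.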

Measured: AC50

Sequence of Cellular tumor antigen p53 (Homo sapiens) (P04637 whole entry, looked up): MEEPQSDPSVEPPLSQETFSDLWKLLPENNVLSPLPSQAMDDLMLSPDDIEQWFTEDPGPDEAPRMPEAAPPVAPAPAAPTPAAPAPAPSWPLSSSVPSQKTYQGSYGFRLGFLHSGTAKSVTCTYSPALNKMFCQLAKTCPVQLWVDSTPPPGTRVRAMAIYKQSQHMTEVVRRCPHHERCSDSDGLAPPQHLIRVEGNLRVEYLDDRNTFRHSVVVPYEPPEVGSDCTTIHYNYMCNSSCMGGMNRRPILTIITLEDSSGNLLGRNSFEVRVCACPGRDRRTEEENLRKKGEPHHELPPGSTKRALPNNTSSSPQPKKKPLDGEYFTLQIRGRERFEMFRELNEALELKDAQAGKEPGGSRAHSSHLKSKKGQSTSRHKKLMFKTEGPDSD
Sequence of Nuclear respiratory factor 1 (Homo sapiens) (Q16656 whole entry, looked up): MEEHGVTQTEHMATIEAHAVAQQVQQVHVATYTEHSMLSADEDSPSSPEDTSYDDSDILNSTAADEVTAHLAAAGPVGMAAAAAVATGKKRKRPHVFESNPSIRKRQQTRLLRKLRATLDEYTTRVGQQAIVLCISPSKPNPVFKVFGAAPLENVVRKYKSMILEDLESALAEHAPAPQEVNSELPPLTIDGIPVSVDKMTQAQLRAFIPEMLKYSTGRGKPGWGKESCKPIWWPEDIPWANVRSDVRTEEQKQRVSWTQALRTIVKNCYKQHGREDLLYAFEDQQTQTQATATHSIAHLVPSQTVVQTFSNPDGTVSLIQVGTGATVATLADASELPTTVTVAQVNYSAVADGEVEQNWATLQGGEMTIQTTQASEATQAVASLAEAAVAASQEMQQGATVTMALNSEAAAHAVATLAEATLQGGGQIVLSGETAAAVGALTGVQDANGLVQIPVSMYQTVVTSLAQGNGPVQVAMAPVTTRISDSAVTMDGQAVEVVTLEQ
Sequence of human Peroxisome Proliferator-activated Receptor delta (PPARd), PPARD (gene 5467) (Q03181 whole entry, looked up, the tested form may be a part): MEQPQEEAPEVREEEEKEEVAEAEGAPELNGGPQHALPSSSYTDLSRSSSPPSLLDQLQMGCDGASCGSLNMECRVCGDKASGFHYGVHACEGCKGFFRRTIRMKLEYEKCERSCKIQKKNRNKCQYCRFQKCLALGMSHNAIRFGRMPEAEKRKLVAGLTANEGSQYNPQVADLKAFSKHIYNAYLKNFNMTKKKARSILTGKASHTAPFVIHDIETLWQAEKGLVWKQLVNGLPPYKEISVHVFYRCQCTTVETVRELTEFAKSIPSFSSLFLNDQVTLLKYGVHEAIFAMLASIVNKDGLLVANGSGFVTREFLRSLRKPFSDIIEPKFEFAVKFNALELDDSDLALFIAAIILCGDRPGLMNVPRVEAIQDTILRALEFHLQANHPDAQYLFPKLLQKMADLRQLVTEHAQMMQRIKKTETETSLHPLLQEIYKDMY
Sequence of Myc proto-oncogene protein (Homo sapiens) (P01106 whole entry, looked up): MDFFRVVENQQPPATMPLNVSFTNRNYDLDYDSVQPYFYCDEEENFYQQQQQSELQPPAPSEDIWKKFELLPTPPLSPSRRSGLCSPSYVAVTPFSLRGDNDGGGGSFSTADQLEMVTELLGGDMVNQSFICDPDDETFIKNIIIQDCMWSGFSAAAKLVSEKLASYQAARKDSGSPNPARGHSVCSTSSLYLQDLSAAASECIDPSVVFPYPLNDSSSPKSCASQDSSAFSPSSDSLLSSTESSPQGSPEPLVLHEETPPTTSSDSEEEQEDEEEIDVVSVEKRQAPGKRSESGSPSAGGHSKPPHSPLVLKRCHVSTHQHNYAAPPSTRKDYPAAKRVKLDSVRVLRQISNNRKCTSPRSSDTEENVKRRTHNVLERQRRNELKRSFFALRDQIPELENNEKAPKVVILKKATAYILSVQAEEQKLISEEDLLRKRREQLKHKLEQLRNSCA
Sequence of human Peroxisome Proliferator-activated Receptor alpha (PPARa), PPARA (gene 5465) (Q07869 whole entry, looked up): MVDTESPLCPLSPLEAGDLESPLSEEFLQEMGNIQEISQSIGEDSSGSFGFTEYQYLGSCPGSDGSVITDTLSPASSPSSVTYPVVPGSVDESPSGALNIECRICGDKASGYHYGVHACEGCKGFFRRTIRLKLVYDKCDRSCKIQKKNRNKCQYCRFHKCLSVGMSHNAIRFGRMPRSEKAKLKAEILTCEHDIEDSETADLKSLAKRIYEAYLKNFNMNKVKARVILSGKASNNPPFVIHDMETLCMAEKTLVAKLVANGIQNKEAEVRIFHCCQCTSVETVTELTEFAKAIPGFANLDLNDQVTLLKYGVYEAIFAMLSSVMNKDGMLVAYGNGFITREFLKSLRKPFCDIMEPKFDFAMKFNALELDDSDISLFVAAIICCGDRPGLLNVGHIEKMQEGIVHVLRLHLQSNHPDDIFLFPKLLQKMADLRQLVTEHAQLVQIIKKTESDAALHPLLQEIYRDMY
Sequence of Nuclear receptor subfamily 4 group A member 2 (Homo sapiens) (P43354 whole entry, looked up, the tested form may be a part): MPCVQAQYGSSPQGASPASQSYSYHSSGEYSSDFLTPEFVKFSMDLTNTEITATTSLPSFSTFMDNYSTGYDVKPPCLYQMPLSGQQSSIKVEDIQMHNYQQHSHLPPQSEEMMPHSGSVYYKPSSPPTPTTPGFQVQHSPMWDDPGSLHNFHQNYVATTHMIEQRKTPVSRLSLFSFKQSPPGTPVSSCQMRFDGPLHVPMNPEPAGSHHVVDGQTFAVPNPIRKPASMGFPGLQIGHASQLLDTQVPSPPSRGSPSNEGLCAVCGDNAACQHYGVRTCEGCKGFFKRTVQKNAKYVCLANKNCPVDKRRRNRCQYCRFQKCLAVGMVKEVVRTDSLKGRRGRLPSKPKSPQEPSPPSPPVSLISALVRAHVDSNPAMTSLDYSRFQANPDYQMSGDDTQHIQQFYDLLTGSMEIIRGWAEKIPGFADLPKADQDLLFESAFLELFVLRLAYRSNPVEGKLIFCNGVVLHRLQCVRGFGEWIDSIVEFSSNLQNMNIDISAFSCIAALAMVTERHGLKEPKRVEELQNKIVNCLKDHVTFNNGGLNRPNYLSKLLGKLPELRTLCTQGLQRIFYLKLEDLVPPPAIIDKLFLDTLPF
Sequence of Transcriptional activator Myb (Homo sapiens) (P10242 whole entry, looked up): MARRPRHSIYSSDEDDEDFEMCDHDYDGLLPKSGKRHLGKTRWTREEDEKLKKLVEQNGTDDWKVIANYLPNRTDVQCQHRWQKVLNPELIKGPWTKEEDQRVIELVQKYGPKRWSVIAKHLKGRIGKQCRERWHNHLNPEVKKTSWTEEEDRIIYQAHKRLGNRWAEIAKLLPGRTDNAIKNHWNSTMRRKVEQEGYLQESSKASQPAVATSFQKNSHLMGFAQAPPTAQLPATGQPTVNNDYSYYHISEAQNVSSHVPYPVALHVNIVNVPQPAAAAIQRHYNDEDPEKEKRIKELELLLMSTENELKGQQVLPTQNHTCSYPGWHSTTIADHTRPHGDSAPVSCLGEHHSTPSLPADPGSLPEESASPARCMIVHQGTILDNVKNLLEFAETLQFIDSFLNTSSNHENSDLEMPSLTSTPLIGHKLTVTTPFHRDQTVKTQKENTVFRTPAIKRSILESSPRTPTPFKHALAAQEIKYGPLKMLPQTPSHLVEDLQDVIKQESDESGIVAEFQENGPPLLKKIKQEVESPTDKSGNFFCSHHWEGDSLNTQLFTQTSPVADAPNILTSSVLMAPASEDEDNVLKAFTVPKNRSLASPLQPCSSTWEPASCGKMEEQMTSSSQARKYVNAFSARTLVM
Sequence of human Retinoic Acid Receptor beta (RARb), RARB (gene 5915) (P10826 whole entry, looked up, the tested form may be a part): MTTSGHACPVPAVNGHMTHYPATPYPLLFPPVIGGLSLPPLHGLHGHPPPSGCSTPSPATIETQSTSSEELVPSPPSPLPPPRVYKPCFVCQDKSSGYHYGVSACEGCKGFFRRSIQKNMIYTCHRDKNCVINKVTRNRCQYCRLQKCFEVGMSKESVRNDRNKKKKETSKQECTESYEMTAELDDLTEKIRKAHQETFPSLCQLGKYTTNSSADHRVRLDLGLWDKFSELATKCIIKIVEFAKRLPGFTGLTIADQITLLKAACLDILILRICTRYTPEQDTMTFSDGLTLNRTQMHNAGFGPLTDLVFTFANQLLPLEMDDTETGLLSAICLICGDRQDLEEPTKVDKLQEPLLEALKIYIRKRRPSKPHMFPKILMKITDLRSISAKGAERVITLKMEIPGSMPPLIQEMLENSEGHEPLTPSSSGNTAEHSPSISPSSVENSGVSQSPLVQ

CCOP(=O)(OCC)OC(=CCl)c1ccc(Cl)cc1Cl
active: [2] 100 µM | [7] 7.84 µM | [10] 20 µM | [11] 31.5 µM | [12] 30.9 µM
not listed: [15] | [16] | [17] | [18] | [19]
inactive: all other assays above

Cc1cc(-c2cc(C)c(N)c(C)c2)cc(C)c1N
inactive: [1] | [2] | [3] | [4] | [5] | [15] | [6] | [7] | [8] | [16]

c1ccc2sc(SNC3CCCCC3)nc2c1
active: [15] 148 µM | [7] 80.6 µM | [10] 1.16 µM
not listed: [6] | [9] | [16] | [19]
inactive: all other assays above

CCC[N+](CCC)(CCC)CCC
inactive: [19] | [3] | [5] | [15] | [7] | [8] | [9] | [13]

O=[N+]([O-])c1ccc(Cl)c([N+](=O)[O-])c1
active: [15] 3.71 µM
inactive: [1] | [2] | [3] | [4] | [5] | [8] | [9]

Cc1cc(SCc2sc(-c3ccc(C(F)(F)F)c(F)c3)nc2C)ccc1OCC(=O)O
inactive: [3] | [5] | [15] | [6] | [7]
active: [8] 15.6 µM | [18] 0.201 µM

CC(C)C(C)(N)C#N (stereo not given)
inactive: [3] | [4] | [5] | [15] | [6] | [7] | [8] | [9] | [13]

CCC[CH2][Sn]([CH2]CCC)([CH2]CCC)[CH2]CCC
inactive: [3] | [4] | [18]
active: [2] 0.497 µM | [5] 17.3 µM | [6] 11.1 µM | [7] 5.43 µM | [8] 11.1 µM | [9] 18.5 µM
